Measurements from PubChem BioAssay (NCI).
This is part of a sample that, as a whole, favours compounds with a hit. Of some 83,000 tested, about 20% had one in any assay.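 Plates (96-well) were seeded with cells, treated with compound at one concentration, and incubated for 48 hours before percent growth was determined.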 The source made the active and inactive calls. Rule for the calls: active = growth percent below 10; inactive = the rest.

Experiments:
Test in all cases: NCI-60 one-dose screen, 48 h (100 = growth as untreated, 0 = no growth, -100 = all killed)
Details in all cases: 10 µM unless noted
[1] = system: T-47D breast
[2] = system: BT-549 breast
[3] = system: MDA-MB-435 melanoma
[4] = system: SW-620 colon
[5] = system: MCF7 breast
[6] = system: HCT-116 colon
[7] = system: HCC-2998 colon
[8] = system: KM12 colon

Measured: growth

O=C1C=CC2(O)OC/C(=C\c3ccccc3)C(O)=C2C1=O (configuration not stated)
active: [1] -19.8% | [2] -1.66% | [4] 5.52% | [6] -9.7% | [8] -16.9%
inactive: [3] 15.8% | [5] 23.4% | [7] 80.6%

O=C(Nc1ccc(Nc2ccncc2)cc1)c1ccc(Nc2ccnc3ccc([N+](=O)[O-])cc23)cc1
inactive: [1] 122% | [2] 107% | [3] 104% | [4] 105% | [5] 91.9% | [6] 97% | [7] 76.7% | [8] 90.1%

C#CCOc1cccc(Nc2ncnc3c2ncn3C2CCN(C(=O)CCl)C2)c1 (configuration not stated)
active: [1] -45.2% | [2] -62.5% | [3] -23.8% | [4] -64.2% | [5] -50.9% | [6] 1.32% | [7] -22.8%
inactive: [8] 23.7%

Cc1ccc(S(=O)(=O)N2CCCN(c3nc(-c4ccccc4)nc4nc(-c5ccccc5)oc34)CC2)cc1
inactive: [1] 90.8% | [2] 117% | [3] 104% | [4] 111% | [5] 93.4% | [6] 104% | [7] 107% | [8] 109%

c1cc(OCCN2CCCCCC2)ccc1CNc1ccc2nc(CCC3CCCCC3)[nH]c2c1
inactive: [1] 31.6% | [2] 76.5% | [3] 40.6% | [4] 28.8% | [6] 22.9% | [8] 65.6%
active: [5] 5.67% | [7] -4.87%

COc1cc(C[C@H]2COc3cc(O)cc(O)c3C2=O)ccc1O
inactive: [1] 31.3% | [2] 27.8% | [4] 23.1% | [5] 22.6% | [6] 12.6% | [7] 88.2% | [8] 24.7%
active: [3] -22.5%

COc1ccc2c(c1)c(-c1nc(-c3ccc4ccccc4c3)cs1)cn2C
inactive: [1] 58% | [2] 89% | [3] 70.1% | [4] 73.4% | [5] 30.8% | [6] 87.9% | [7] 99.5% | [8] 67.4%

Cc1ccc(NC(=O)c2cc3ccccc3cc2O)c(C)c1
inactive: [1] 97.2% | [2] 75.9% | [3] 72.5% | [4] 78.1% | [5] 92.7% | [6] 75.8% | [7] 96.7% | [8] 83.1%

COc1ccc(CN2C(=O)OC(C)(COC(C)=O)C2=O)cc1 (configuration not stated)
inactive: [1] 91.9% | [2] 107% | [3] 107% | [4] 107% | [5] 96.3% | [6] 93.5% | [7] 100% | [8] 112%

CCOc1ncc([N+](=O)[O-])c(OCC)n1
inactive: [1] 106% | [2] 105% | [3] 124% | [4] 111% | [5] 93.8% | [6] 105% | [7] 99.4% | [8] 117%

Cc1ccc(S(=O)(=O)OC[C@]23CCC(C)(C)C[C@H]2C2=CC[C@@H]4[C@@]5(C)CCCNC(C)(C)[C@@H]5CC[C@@]4(C)[C@]2(C)CC3)cc1
inactive: [2] 88.2% | [3] 31% | [5] 23.8%
active: [1] 1.19% | [4] -71.3% | [6] -83% | [7] -12.3% | [8] -1.94%

CCN1C(=O)N(c2ccccc2)C2NC(=S)N(/N=C/C=C/c3ccccc3OC)C21 (configuration not stated)
active: [3] -27.5% | [5] 7.64% | [6] 9.02%
inactive: [1] 42.3% | [2] 20.4% | [4] 22.2% | [7] 14.8% | [8] 11.3%

COc1ccc(C2CC(n3ccnc3)c3cc(OC)c(OC)c(OC)c32)cc1O (configuration not stated)
active: [3] 5%
inactive: [1] 94.3% | [2] 90.4% | [4] 62.5% | [5] 44.8% | [6] 81.1% | [7] 99.2% | [8] 50.6%

OC1CSSC1Cn1cnc2c(Nc3ccc(OCc4cccc(F)c4)c(Cl)c3)ncnc21 (configuration not stated)
inactive: [1] 19.8% | [2] 52.9%
active: [3] -77.1% | [4] -20.3% | [5] -60.1% | [6] -33.1% | [7] -81.7% | [8] -60.3%

COc1ccc(Oc2ccc(/C=C/C(=O)c3cc4ccccc4oc3=O)cc2)cc1
inactive: [1] 84.6% | [2] 81% | [3] 89.3% | [4] 103% | [5] 25.9% | [6] 56.6% | [7] 108% | [8] 85.9%

N#C/C(=C\c1ccc(-c2cccc(Cl)c2)o1)C(=O)Nc1ncc(Cc2ccc(Cl)cc2)s1
inactive: [1] 20.7% | [2] 72.9% | [3] 56.5% | [4] 62.5% | [5] 54.4% | [6] 41.9% | [7] 94.3% | [8] 48.6%

CNCCCNc1nc2ccccc2c2c(=O)c3cc(Cl)ccc3sc12
inactive: [1] 48.5% | [2] 92.4%
active: [3] -18.5% | [4] -87% | [5] -77.3% | [6] -92.1% | [7] -89.8% | [8] -24.6%

c1cc(OCCN2CCCC2)ccc1CNc1ccc2nc(CCC3CCCCC3)[nH]c2c1
inactive: [2] 82.5% | [6] 15.3% | [7] 19.7% | [8] 52.5%
active: [1] -11.5% | [3] -50.7% | [4] 8.87% | [5] 3.44%

COc1ccc2c(c1)C(C)Cc1c(ncnc1-n1cnc3cc(C)ccc31)N2C (configuration not stated)
inactive: [1] 44.6% | [4] 25% | [5] 16.1% | [7] 10.7% | [8] 12.2%
active: [2] -3.64% | [3] -17.5% | [6] 6.84%

CCCC(=O)NC(c1ccc2c(c1)OCO2)c1cc(Cl)c2cccnc2c1O (configuration not stated)
inactive: [1] 23% | [2] 63.3% | [3] 37.5% | [4] 24.7% | [5] 17.5% | [6] 23.1% | [7] 43.1% | [8] 33.9%

Cc1cc(=O)oc2cc(Oc3nc(Br)cn4c(Br)cnc34)ccc12
inactive: [1] 53.7% | [2] 92.2% | [3] 87.2% | [4] 116% | [5] 22.2% | [6] 55.5% | [7] 105% | [8] 78.9%

CCCN(CCSSCCNc1nc(N(C)O)nc(N(C)O)n1)c1nc(N(C)O)nc(N(C)O)n1
active: [2] 7.99%
inactive: [1] 61.9% | [3] 95.1% | [4] 75.1% | [5] 83.2% | [6] 41% | [7] 59.8% | [8] 48.2%

CC1(C)CC[C@]2(CO)CC[C@]3(C)[C@](O)([C@H](O)C[C@@H]4[C@@]5(C)CCCNC(C)(C)[C@@H]5CC[C@]43C)[C@@H]2C1
inactive: [1] 84.3% | [2] 98.8% | [3] 93.2% | [4] 99.6% | [5] 91.7% | [6] 71.3% | [7] 58.4% | [8] 95%

Cc1cccc(N=Nc2cccc(C)c2)c1
inactive: [1] 110% | [2] 108% | [3] 100% | [4] 106% | [5] 97.5% | [6] 111% | [7] 112% | [8] 110%

COCCn1cc(-c2nc(-c3cc4cccnc4n3C)cs2)c2ccccc21
active: [1] -36.7% | [3] 6.84% | [5] 6.6% | [8] 4.96%
inactive: [2] 24.9% | [4] 28.9% | [6] 23.5% | [7] 57.8%

CCCCC#Cc1c(I)n(C2OC(CO[Si](C)(C)C(C)(C)C)C3OC(C)(C)OC32)c(=O)n(C(=O)c2ccccc2)c1=O (configuration not stated)
inactive: [2] 27.5% | [3] 44.8% | [5] 28.9% | [6] 14.7% | [8] 71.7%
active: [1] -10.1% | [4] -49.2% | [7] -9.34%

O=c1cc(C(F)(F)F)c2cc(-c3cc4ccccc4c(=O)o3)c(O)cc2o1
inactive: [1] 49.4% | [2] 63.6% | [3] 72.8% | [4] 86.1% | [5] 77.4% | [6] 71.7% | [7] 92.8% | [8] 76.5%

O=S(=O)(Nc1cc(F)cc(F)c1)c1ccc(-c2cnc(C3CC3)o2)cc1
active: [3] -23.6%
inactive: [1] 29.8% | [2] 36.1% | [4] 17.2% | [5] 14.3% | [6] 19.1% | [7] 67.3% | [8] 19.2%

O=[N+]([O-])c1ccccc1Nc1ccc2ccccc2c1
inactive: [1] 91.1% | [2] 84.8% | [3] 99% | [4] 83.8% | [5] 74.9% | [6] 82.9% | [7] 105% | [8] 99.4%
